# In all, about 5,500 compounds went through this assay and about 2,000 (36%) were called active. Inconclusive results (about 18%) are left out. This is one part of the list. A number with no mark means an inactive call. No stated cut-off is given here; in the data, active means normalized growth mostly below about 0.91 (no sharp cut-off); inconclusive means no clear call, values can overlap the other calls; inactive means mostly above about 0.92.
# Experiment: chemical genetic growth profiling, strain panel (AID 1159580);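 further: tested at 20 µM; growth read once vehicle control cultures reached saturation at 30 °C; 1 = growth at the plate median or of vehicle wells; lower values mean less growth of the strain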
# Details: S. cerevisiae deletion strains, growth OD
# [1] = locus YAL013W, strain DEP1, hits give low values
# [2] = locus YBR229C, strain ROT2, hits give low values
# [3] = locus YDL101C, strain DUN1, hits give low values
# [4] = locus YDL134C, strain PPH21, hits give low values
# [5] = locus YDR150W, strain NUM1, hits give low values
# [6] = locus YEL061C, strain CIN8, hits give low values
# [7] = locus YGR078C, strain PAC10, hits give low values
# [8] = locus YHR030C, strain SLT2, hits give low values
# [9] = locus YHR087W, strain rtc3, hits give low values
# [10] = locus YJR043C, strain POL32, hits give low values
# [11] = locus YJR075W, strain HOC1, hits give low values
# [12] = locus YLR039C, strain RIC1, hits give low values
# [13] = locus YLR058C, strain SHM2 (second series), hits give low values
# [14] = locus YLR085C, strain ARP6, hits give low values
# [15] = locus YLR262C, strain YPT6, hits give low values
# [16] = locus YML094W, strain GIM5, hits give low values
# [17] = locus YMR219W, strain ESC1, hits give low values
# [18] = locus YMR263W, strain SAP30, hits give low values
# [19] = locus YNL153C, strain GIM3, hits give low values
# [20] = locus YNL298W, strain CLA4 (second series), hits give low values
# [21] = locus YNL322C, strain KRE1, hits give low values
# [22] = locus YNR030W, strain Alg12, hits give low values
# [23] = locus YPL055C, strain LGE1, hits give low values
# [24] = locus YPL241C, strain CIN2, hits give low values
# [25] = locus YPR135W, strain CTF4, hits give low values
smiles,measurement,setting,value
N#Cc1c(Cl)cccc1N1CCC(C(=O)NC(=O)Nc2ccc(Cl)cc2)CC1,normalized growth,[1],0.998
same,normalized growth,[2],1.01
same,normalized growth,[3],1
same,normalized growth,[4],1.03
same,normalized growth,[5],1.04
same,normalized growth,[6],1.01
same,normalized growth,[7],1.01
same,normalized growth,[8],1.04
same,normalized growth,[9],1.02
same,normalized growth,"locus YJL187C, strain SWE1, hits give low values",1.01
same,normalized growth,[10],1
same,normalized growth,[11],1.05
same,normalized growth,[12],1.01
same,normalized growth,[13],1.03
same,normalized growth,[14],1.07
same,normalized growth,[15],0.998
same,normalized growth,[16],1.04
same,normalized growth,[17],1.02
same,normalized growth,[18],1.01
same,normalized growth,"locus YMR307W, strain GAS1, hits give low values",1.03
same,normalized growth,[19],1.01
same,normalized growth,[20],1.02
same,normalized growth,[21],1.01
same,normalized growth,[22],1.03
same,normalized growth,[23],1.1
same,normalized growth,[24],1.01
same,normalized growth,[25],1.04
N#Cc1c(Cl)cccc1N1CCCC1,normalized growth,[1],0.877 (active)
same,normalized growth,[2],0.935
same,normalized growth,[3],0.87 (active)
same,normalized growth,[4],0.98
same,normalized growth,[5],0.85
same,normalized growth,[6],0.891 (active)
same,normalized growth,[7],0.851 (active)
same,normalized growth,[8],0.615 (active)
same,normalized growth,[9],0.886 (active)
same,normalized growth,[10],0.861 (active)
same,normalized growth,[11],0.801 (active)
same,normalized growth,[12],0.576 (active)
same,normalized growth,[13],0.952
same,normalized growth,[14],0.791
same,normalized growth,[15],0.567 (active)
same,normalized growth,[16],0.779 (active)
same,normalized growth,[17],0.931 (active)
same,normalized growth,[18],0.915
same,normalized growth,"locus YNL128W, strain TEP1, hits give low values",0.922
same,normalized growth,[19],0.833 (active)
same,normalized growth,[20],0.762 (active)
same,normalized growth,[21],0.929 (active)
same,normalized growth,[22],0.83 (active)
same,normalized growth,"locus YOL006C, strain TOP1, hits give low values",0.473 (active)
same,normalized growth,[23],0.776 (active)
same,normalized growth,[24],0.815 (active)
same,normalized growth,[25],0.769

# — PubChem BioAssay AID1159580 (chemical genetic matrix, 2015)
